Screens: PubChem BioAssay, National Center for Advancing Translational Sciences (NCATS)
Shown are actives, neighbours in structure and some others; about 3.2% of the full set was active somewhere.
GBA activity = Glucocerebrosidase. purified enzyme, resorufin glucoside fluorescence (screen aimed at inhibitors), 20 min. Potency, µM. actives 1.1% (n = 48,000); in the data active = potency below about 15 µM; inconclusive = mostly about 16 µM to 33 µM;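 note: the screen sought inhibitors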
Target sequence (P04062 whole entry, looked up): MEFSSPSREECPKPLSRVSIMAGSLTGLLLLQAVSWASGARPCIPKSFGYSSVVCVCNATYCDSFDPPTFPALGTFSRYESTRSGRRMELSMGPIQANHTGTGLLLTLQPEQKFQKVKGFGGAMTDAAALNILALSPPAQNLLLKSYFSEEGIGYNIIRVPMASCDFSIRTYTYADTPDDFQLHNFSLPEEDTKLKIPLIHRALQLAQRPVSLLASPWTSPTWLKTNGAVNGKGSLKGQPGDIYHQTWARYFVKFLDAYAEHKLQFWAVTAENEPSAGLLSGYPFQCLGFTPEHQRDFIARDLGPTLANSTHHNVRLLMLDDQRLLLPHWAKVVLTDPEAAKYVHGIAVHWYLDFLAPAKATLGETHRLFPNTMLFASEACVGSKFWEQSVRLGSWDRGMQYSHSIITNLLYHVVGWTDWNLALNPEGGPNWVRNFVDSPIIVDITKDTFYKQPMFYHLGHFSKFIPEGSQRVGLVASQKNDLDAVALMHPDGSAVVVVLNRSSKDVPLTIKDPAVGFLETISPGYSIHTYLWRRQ
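Compounds titrated against 0.2 nM normal enzyme, 30 uM resorufin beta-D-glucopyranoside substrate, citrate/phosphate buffer with taurocholate and tween-20, pH 5.9. Reaction ran 20 min at room temperature; fluorescence (Ex 548/Em 600) gave AC50.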
Luciferase inh = qHTS Assay for Inhibitors of Firefly Luciferase; actives 2.2% (n = 72,000); Luciferin 4-monooxygenase (Photinus pyralis), P08659; Potency, µM (series often up to 57.1 µM), inactives show at the top dose activity change, negative = inhibition, most hits filed as inhibitors; purified firefly luciferase, luminescence, 8 min; active = well fitted inhibition curve with a large enough effect; inconclusive = small, poorly fitted or top-dose-only effect; note: % is set by controls: 0 for no effect and ±100 for the full control effect; nearly all actives have a fitted effect of over 40% in size
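qHTS concentration-response profiling: light output of P. pyralis luciferase with luciferin and 10 uM ATP, imidazole buffer pH 7.2. Read by luminescence after 8-min room-temperature incubation.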
PK Bst = Pyruvate Kinase; purified pyruvate kinase, luminescence ATP production; ribose 5-phosphate activator present at AC10; Potency, µM; actives 1.2% (n = 51,000); in the data active = potency below about 11 µM; inconclusive = mostly about 12 µM to 25 µM;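 the screen sought inhibitors and activators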;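 note: scaled between full activation by ribose 5 phosphate and full inhibition by luteolin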
* = called active by the depositor; i = inactive; ? = inconclusive; . = no result shown; ! = a repeat was not active; [ ] = another dose, or the depositor's remark. Potency is the fitted concentration of half-maximal effect.

SMILES | GBA activity | Luciferase inh | PK Bst
NCCOc1ccccn1 | . | 3%[11.4 µM] | .
N=C(N)SCc1nc(-c2ccc(Cl)cc2)no1 | . | 1%[11.4 µM] | .
O=C(COC(=O)c1ccccn1)c1ccc(Br)cc1 | . | 10µM* | .
c1cncc(-c2nnc(-c3cccs3)o2)c1 | >77 | -1% | >57
N#Cc1c(NC(=O)C(F)(F)F)sc2c3c(=O)c4ccccc4c(=O)c=3oc3ccccc3c12 | . | -1%[11.4 µM] | .
COC(=O)N1CCC[C@@]2(CCN(C(c3ccccc3)c3ccccc3)C2)C1 | . | 2%[11.4 µM] | .
Cc1ccc(Nc2nc(N3CCOCC3)nc(N3CCOCC3)n2)cc1 | . | 1% | .
CCNc1nc(CC)nc2c1oc1ccccc12 | >77 | -3% | 5*
S=C(Nc1ccc2cn[nH]c2c1)Nc1ccc2cn[nH]c2c1 | . | -6%[11.4 µM] | .
CN(C)c1ccccc1C(=O)c1ccccc1N(C)C | ? | 25µM* | .
O=C(C1CCN(S(=O)(=O)c2cccc3cccnc23)CC1)N1CCc2ccccc21 | >77 | 4% | 9.7*
CCCCOc1ccc(C2C3CN(C(=O)OCC)CC=C3C(C#N)=C(N)C2(C#N)C#N)cc1OC (stereo not drawn) | 15* | -8% | .
COc1ccc(OC)c(Nc2nc(N)nc(-c3cc4ccccc4o3)n2)c1 | ? | -3% | >57
CCOC(=O)C1CCN(c2ncnc3c2[nH]c2cccc(OC)c23)CC1 | >77 | -3% | .
Cc1cc(NC(=O)CSc2cn(CCNC(=O)c3ccc(Cl)cc3)c3ccccc23)no1 | . | -2% | .
CCOC(=O)c1c(C)[nH]c(C(=O)Nc2ccc3c(c2)OCO3)c1C | 13* | 13µM* | i
COc1cc(OC)cc(C(=O)Nc2ccc(-n3cnnn3)c(C)c2)c1 | . | -22% | >57
CCOC(=O)CNc1c(-c2ccc(O)cc2)nc2ccccn12 | ? | -17% | >57
OCCN1CCN(C(=S)c2ccc(Cl)c(Cl)c2)CC1 | 10* | -26% | .
COc1cc(-c2nnc3sc(-c4ccccn4)nn23)cc(OC)c1OC | >77 | 3% | .
CCN1C(=O)[C@H]2[C@H]3[C@H](O)[C@H](O)C/C(=N/OCC(C)C)[C@H]3CC[C@@H]2C1=O | . | 1%[11.4 µM] | .
CC(C)CNS(=O)(=O)c1ccc(CCC(=O)Nc2ccc3c(c2)OCO3)cc1 | >77 | 0% | >57
N#C[C@H](c1ccccc1)N1CCCN([C@@H](C#N)c2ccccc2)C1c1ccccc1O (stereo partly drawn) | . | 2%[11.4 µM] | .
O=c1c(-c2ccccc2)n[nH]c2ccccc12 | >77 | 13µM* | i
Cc1ccccc1Nc1nc(N)nc(COC(=O)c2cccn2C)n1 | >77 | -12% | >57
SMILES | GBA activity | Luciferase inh | PK Bst
CCCNC(=O)c1cc(-c2ccc(OC)cc2)on1 | >77 | 7.9µM* | >57
Cc1cc(C)cc(NC(=O)CSc2nnc(-c3ccccc3)n2N)c1 | >77 | 4% | >57
Nc1nc(-c2ccccc2)c(-c2ccccc2)c(-c2nc(N)nc(-c3ccccc3)c2-c2ccccc2)n1 | . | 2%[11.4 µM] | .
CN(C)S(=O)(=O)N1CCN(S(=O)(=O)c2ccc(F)cc2)CC1 | >77 | 0% | >57
CCC12CN3CC(CC)(CN(C1)C3c1ccc(OC(C)C)cc1)C2=O (stereo not drawn) | 4.3* | 1% | >57
COc1ncc2nc(-c3ccc(F)cc3)c(=O)n(Cc3ccc(F)cc3)c2n1 | . | 1%[11.4 µM] | .
O=C1c2ccccc2C(=O)C1c1ccc2ccccc2n1 | . | 0.79µM* | 1.1*
C[C@@]1(C(=O)O)NCCc2cc(O)c(O)cc21 | . | -9% | .
CC1=C(C(=O)OCC2CCCO2)C(c2ccccc2)NC(=O)N1 (stereo not drawn) | . | 3% | .
CCOc1ccc(Nc2cc(C)nc(N3CCOCC3)n2)cc1 | 3.4* | 1% | 1.4*
O=C(Nc1nc(=O)c2ccccc2s1)c1ccccc1 | . | -20%[25.5 µM] | i
O=c1/c(=C/c2ccccn2)sc2nc3ccccc3n12 | . | 0.25µM* | .
c1ccc(Cc2ccc(OCCn3cncn3)cc2)cc1 | >77 | -1% | >57
COc1ccc(OC)c(NC(=O)C2CCCC2)c1 | >77 | -1% | >57
CCCCc1c(O)c2ccccc2[nH]c1=O | >77 | 0% | >57
COCC(=O)N1CCC2(CC1)CN(Cc1nccs1)C2 | . | 0%[11.4 µM] | .
COc1ccc2c(c1)S/C(=C\C(=O)c1ccncc1)N2C | . | 5µM* | .
O=C(O)c1cc(-c2ccc3c(c2)OCO3)nc2ccccc12 | >77 | -27% | >11
CCCn1c(=N)n(CCOc2ccc(OC)cc2)c2ccccc21 | 5.9* | -5% | >57
C[C@@]12C(=O)OC(=O)[C@]1(C)[C@H]1CC[C@@H]2O1 | . | 1%[25.5 µM] | .
C[C@@H]1C[C@H](OC(=O)c2ccccc2O)CC(C)(C)C1 | . | -1%[25.5 µM] | .
CO[C@@H]1COC(=O)C/C=C\[C@@H](C)COC(=O)[C@H](COCc2ccccc2)NC(=O)C/C=C\[C@H]1C | . | 1%[11.4 µM] | .
COC(=O)c1ccc(-c2nc(-c3cccs3)no2)cc1 | . | 1.6µM* | .
O=C(N1CCN(CCO)CC1)N1c2ccccc2C=Cc2ccccc21 | . | -1% | >57
COc1ccccc1-c1cc(C(=O)NCc2ccco2)no1 | 13* | -26% | >57
SMILES | GBA activity | Luciferase inh | PK Bst
COCCn1c(C)cc(C(=O)CSc2nnc(C)s2)c1C | >77 | 10µM* | ?
CCOC(=O)c1cccc(NC(=O)C2CCCN2S(=O)(=O)c2cccc3cccnc23)c1 (stereo not drawn) | . | 0% | .
CCOC(=O)c1sc(NC(=O)c2ccc(C)o2)nc1C | . | 13µM* | .
Cc1ccc(-c2cc(-c3nnc(SCC(=O)N(C)CCC#N)n3N)c3ccccc3n2)cc1 | >77 | 13µM* | i
CC(=O)NCCNc1ncnc2ccc(-c3ccoc3)cc12 | . | 4%[2.29 µM] | .
O=C(c1ccco1)N1CCN(C(=O)c2cc(-c3ccccn3)nc3ccc(Cl)cc23)CC1 | >77 | -11% | i
CCN1CCc2nc(NC(=O)Cc3ccc4c(c3)OCCO4)sc2C1 | >77 | 1% | >57
c1ccc(N2CCN(c3nc(NCc4ccco4)c4ccccc4n3)CC2)cc1 | . | -2%[25.5 µM] | >26
COc1cccc(-c2cncnc2Nc2ccc(F)cc2)c1 | . | 1%[2.29 µM] | .
Cc1cc(C)c2c(CN3CCN(C)CC3)cc(=O)oc2c1 | i | 3% | >57
Clc1ccc(-n2ncc3c(NCCCn4ccnc4)ncnc32)cc1 | . | -7%[25.5 µM] | ?
O=C(O)[C@@H]1[C@@H](C(=O)Nc2ccccc2)[C@@H]2C=C[C@@H]1O2 | . | 4%[11.4 µM] | .
c1coc(-c2nnc3sc(-c4cccs4)nn23)c1 | . | 0%[25.5 µM] | 9*
O=C(c1cccc(F)c1)N1CCC2(CCCN(C(c3ccccc3)c3ccccc3)C2)CC1 | . | -2%[11.4 µM] | .
C=CCn1c(/N=C/c2ccc(N(C)C)cc2)nc2ccccc21 | >77 | 4µM* | 1.4*
Cc1cc(NC(=O)c2cccc(F)c2)ncc1NC(=O)c1ccco1 | >77 | 16µM* | .
C=CC[C@@H]1C=C[C@@H](O/N=C(/C)CCC(=O)OC[C@@H]2O[C@H](c3ccccc3)C=C[C@@H]2Oc2ccc(OC)cc2)[C@@H](CO)O1 | . | 2%[11.4 µM] | .
O=C(c1ccc2c(c1)OCCCO2)c1cccs1 | >77 | 13µM* | .
C(=N\n1cnnc1)/c1ccc2c(c1)OCO2 | . | 2% | .
Clc1ccccc1OCc1nc(-c2ccncc2)no1 | >77 | ? | .
Nc1nc2nccc(-c3ccc(Cl)cc3)n2n1 | >77 | ? | 6*
Cc1ccc(-c2[nH]n3c(=O)c4c(nc3c2C)CCCC4)cc1 | 8* | 2% | i
